Laboratory results taken from PubChem BioAssay AID1053125 (Broad Institute, 2014).
Potency and affinity values are given separately. Activity calls are given as the source filed them.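 The calls were made as follows: active = viability loss whose fitted half-maximal concentration is at most twice the top valid tested dose; inconclusive = flat curve with 30 to 70% loss, or poor fit; inactive = the rest.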

assay: viability loss in HepG2 liver cells – cell-based, ATP luminescence, cherry-pick, set 6, cytotoxicity control, dose response (AID 1053125); settings: ATP luminescence (CellTiter-Glo), 72 h; series mostly up to 26 µM;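 also: negative values mean loss of viability signal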

Row | Structure (SMILES) | outcome
1 | CCn1c(=N)c(C(=O)NCCCOC)cc2c(=O)n3cccc(C)c3nc21 | inactive
2 | O=[N+]([O-])c1cccc(-c2n[nH]c(=S)n2-c2ccc(Br)cc2)c1 | inactive
3 | Cc1cc(OC(=O)c2ccccc2Cl)ccc1N1C(=O)CCC1=O | inactive
4 | CC(=O)Oc1ccc(C(=O)Nc2cc(C)on2)cc1 | inactive
5 | COCCCOc1cc(NCc2ccccc2)c2ncn(C(C)C)c2c1 | inactive
6 | CCOc1ccc(C2C(C#N)=C(N)Oc3cc(O)ccc32)cc1OCC (centres undefined) | inactive
7 | S=c1[nH]c2ccc(Cc3ccc4[nH]c(=S)[nH]c4c3)cc2[nH]1 | inactive
8 | Cn1cc(C(c2ccccc2OCC(=O)O)c2cn(C)c3ccccc23)c2ccccc21 | inactive
9 | Cc1cc(-n2c(=O)c(C#N)cc3c(=O)n4ccccc4nc32)no1 | inactive
10 | CSc1ccc(Cl)c(C(=O)N2CCOc3ccccc32)c1 | inactive
11 | CCCCn1nc(NC(=O)c2cccs2)c2cc3cc(OC)ccc3nc21 | inactive
12 | Cc1cc2c(C)cc(=O)oc2c2c1NCCC2 | inactive
13 | Fc1ccc(-c2nc3ccccn3c2NCc2ccc3c(c2)OCO3)cc1 | inactive
14 | O=c1[nH]c(=O)c2nc(-c3ccc(Cl)cc3)cnc2[nH]1 | inactive
15 | Cc1noc(C)c1-c1ccc(C(=O)NCCc2ccccc2)c2occc12 | inactive
16 | Cc1c2c(n3c(nc4ccccc43)c1C#N)N(CCN1CCOCC1)CC2 | inactive
17 | Cn1cnc(S(=O)(=O)Nc2ccc(OC(F)(F)F)cc2)c1 | inactive
18 | O=C(CCc1c[nH]c2ccccc12)OCC(=O)c1ccccc1 | inactive
19 | Cc1cccn2c(=O)c3cc(C(=O)NCc4ccco4)c(=N)n(CCc4ccccc4)c3nc12 | inactive
